EBV LMP1 NFkB: inhibitors of Epstein-Barr LMP1-induced NF-kappaB reporter; LMP1-induced NF-kappaB luciferase reporter cells, luminescence; inhibition, % at 12.5 µM; 0.69% of 350,000 active; in the data active = inhibition above about 41%;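 also: 0% = neutral control wells and 100% = reference inhibitor control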
TROY signal inh: blocks TROY-dependent signaling in reporter cells | AID 1347056 | Q293 LMP1-TROYcd NF-kB luciferase reporter, 4 h | 0.98% of 360,000 active | inhibition, % at 10 µM;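 active = compounds whose plate-normalised and pattern-corrected inhibition of the luciferase reporter signal at the single screening dose is 50% or more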
TWEAK-Fn14 inh: blocks TWEAK-Fn14 interaction in a reporter cell assay. 2% of 360,000 active. AID 1159606. inhibition, % at 10 µM. TWEAK-stimulated Fn14 reporter cells, luciferase luminescence, 8 h; in the data active = inhibition above about 50%
HSF1 inhib: HSF1 inhibition. NIH3T3-HGL HSE-luciferase, MG132-induced, luminescence 8 h; hits give low values. activity change, negative = inhibition, % at 7.5 µM (by protocol). 0.77% of 300,000 active;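 active = more than half of replicate wells show activity change below -50%, luminescence cut by over half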;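 also: luciferase reports HSF-1 transcriptional activity via heat shock element; 0% = median of DMSO wells and -100% = zero luminescence signal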
HSP90 refold inh: inhibitors of HSP90 luciferase refolding in rabbit reticulocyte lysate. 0.91% of 290,000 active. luciferase refolding luminescence, 3 h. inhibition, % at 5.6 µM. AID 1789;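 active = inhibition above the screen-wide mean plus 3 SD, computed separately per campaign, cut at about 16% in these data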;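 also: 0% = DMSO wells and 100% = 60 µM geldanamycin wells; inhibitors lower the luminescence because luciferase stays unfolded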
HSF-1 act: increases HSF-1 driven luciferase reporter signal; NIH3T3-HGL HSF-1 luciferase reporter, MG132, 8 h; 100% = twice DMSO control signal; activation, % at 9 µM; 1.7% of 300,000 active; AID 504408;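 active = mean replicate activation of at least 50% with a set share of replicates each reaching 50%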;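 also: 0% = median of the neutral control wells and 100% = twice that signal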
* marks the source's active call; other numbers are inactive results; · = no result shown. Rows were chosen to be rich in hits. Some 4.7% of all compounds tested hit in one or more screens of this group.

SMILES | EBV LMP1 NFkB | TROY signal inh | TWEAK-Fn14 inh | HSF1 inhib | HSP90 refold inh | HSF-1 act
CC(=O)Nc1ccc(C(=O)N2CCCC(c3cc(C(=O)Nc4ccccc4Cl)no3)C2)cc1 (stereo not given) | · | 4 | -8 | · | · | ·
C/C=C(\C)C(=O)OC1[C@H](OC(C)=O)C2(CO)C(CC1(C)C)C1=CCC3C4(C)CCC(O[C@@H]5O[C@H](C(=O)O)[C@@H](O[C@@H]6O[C@H](CO)[C@@H](O)[C@H](O)[C@H]6O)[C@H](O)[C@H]5O[C@H]5O[C@H](CO)[C@@H](O)[C@H](O)[C@H]5O)[C@](C)(CO)C4CCC3(C)[C@]1(C)C[C@H]2O (stereo not given in full) | 36 | 87* | 15 | · | · | ·
c1cc2[nH]snc2c2nc(C3CC3)nc12 | 27 | 40 | 62* | -25 | 3 | -30
CC[C@H](C)[C@H]1CNC(=S)N1CC1CCN(CCCC2CCCC2)CC1 | -25 | -21 | 1 | · | · | ·
Cc1ccc(S(=O)(=O)N2C[C@H]3C(=O)C[C@@H](c4ccccc4F)N(S(=O)(=O)c4ccc(C)cc4)[C@H]3C[C@H]2c2cccc3ccccc23)cc1 | -1 | -8 | -16 | · | · | ·
COC(=O)c1[nH]c2cc(C)ccc2c1NC(=O)CN1CCCc2ccccc21 | -12 | -11 | -4 | 10 | 1 | 41
ONC(=Nc1ccc(Cl)cc1)c1ccc(Cl)cc1 | -12 | -28 | -16 | 29 | -2 | 55*
COc1cc(OC)c(C(=O)c2ccccc2[N+](=O)[O-])c(OC)c1 | -9 | 2 | 6 | · | · | ·
O=C(NCc1ccc2c(c1)OCO2)c1ccccc1 | -5 | -5 | -6 | -7 | 1 | 19
O=C(NC(=S)N1CCc2ccccc21)c1ccccc1Br | 1 | -54 | -41 | 44 | 2 | 57*
COc1ccccc1NS(=O)(=O)c1cccc(NC(=O)c2nn(C)c(=O)c3ccccc23)c1 | -5 | 13 | 34 | · | · | ·
COc1cccc2cc(C(=O)NCc3ccco3)c(=Nc3ccc(C(=O)O)cc3)oc12 | 0 | 42 | 71* | -63* | -4 | -69
CCCCC(=O)Nc1ccc(C(=O)NCCc2ccc(S(N)(=O)=O)cc2)cc1 | 5 | -4 | 4 | -68* | 2 | -73
Cc1ccc(C(=O)OCC(=O)c2ccc(Cl)s2)s1 | -2 | -25 | -14 | 28 | -3 | 60*
C[C@H](CO)N1C[C@H](C)[C@@H](CN(C)C(=O)CCC(F)(F)F)OCc2cnnn2CCCC1=O | 0 | 5 | 1 | · | · | ·
O=C(c1cc(-c2ccccc2)on1)N(Cc1cccnc1)C(c1ccccn1)c1nc2ccccc2[nH]1 (stereo not given) | · | -3 | 4 | · | · | ·
CCOc1ccc(Br)cc1S(=O)(=O)Nc1ccc(C(=O)OCC(=O)N(C)c2ccccc2)cc1 | 1 | -8 | 11 | -6 | -1 | -5
COc1ccc(C(=O)C=Cc2ccc3c(c2)OCO3)cc1OC | 5 | -29 | -20 | · | · | ·
Cc1ccccc1Nc1nc(N)nc(COC(=O)c2ccccc2)n1 | -20 | -56 | -51 | 44 | -9 | 58*
CCCCCN1C=CC(=C2C(=O)c3ccccc3C2=O)C=C1 | 76* | 78* | 77* | -81* | 80* | -85
COc1ccc(/C=C/c2c(-c3ccc(OC)cc3)oc3ccc(-c4ccc(OC)cc4)cc23)cc1 | 2 | 0 | -1 | -3 | -3 | -5
CC(=O)c1sc(NC(=O)c2ccc3c(c2)OCO3)nc1C | 2 | -50 | -3 | 19 | 6 | 33
CN1C(=O)N(C)c2ccc(Br)c3cccc1c23 | 1 | 65* | 18 | -23 | 6 | -14
Cc1ccc(C(=O)NCCCNC(=O)c2ccco2)cc1 | -3 | -5 | 0 | -6 | 0 | -8
COc1cc(/C=N/Nc2nc(-c3ccc(S(=O)(=O)N(C)C)cc3)cs2)ccc1O | 5 | 12 | 81* | 12 | 7 | 25
SMILES | EBV LMP1 NFkB | TROY signal inh | TWEAK-Fn14 inh | HSF1 inhib | HSP90 refold inh | HSF-1 act
CCOc1ccc(CCNC(=O)CN(C)S(=O)(=O)c2ccc3c(c2)CCC(=O)N3)cc1OCC | -4 | 12 | -9 | -54* | -2 | -65
C(=C\c1ccccc1)/CN1CCN(C(c2cc3ccccc3o2)c2nnnn2C2CCCCC2)CC1 (stereo not given) | · | 47 | 14 | · | · | ·
O=C(CSc1nccn1Cc1ccco1)Nc1cccc(F)c1 | -12 | -19 | -15 | -74* | -1 | -79
CCOC(=O)[C@]12CCC=C1N(Cc1ccc3c(c1)OCO3)C(=O)[C@H](CC(=O)NCCC(C)C)C2 | · | -6 | 0 | · | · | ·
CN(N=Nc1cccc([N+](=O)[O-])c1)c1ccccc1 | -29 | -47 | -41 | 11 | -1 | 19
CN(C)c1ccc(/C=N\Nc2nc(-c3ccccc3)cc(=O)[nH]2)cc1 | -1 | -9 | -7 | -73* | -6 | -79
COc1cc(OC)cc(C(=O)N2CCC(N3CCN(c4ccccc4OC)CC3)CC2)c1 | -21 | 52* | 53* | -8 | -1 | 10
CCc1cccc(NC(=O)c2sc3nc4n(c(=O)c3c2C)CCC4)c1 | -6 | -42 | -32 | 43 | -3 | 55*
CCOc1ccc(C(=O)NC2=NCCS2)cc1 | · | · | · | 28 | 0 | 66*
COc1cccc(/C=C2/CCC(CN(C)C)C2=O)c1 (stereo not given) | -22 | 10 | 86* | -22 | · | -22
CCCCNC(=O)C1(C)CCN1C(=O)c1cccc(OC(C)=O)c1C (stereo not given) | · | -5 | -6 | · | · | ·
CC(C)c1ccc(COc2ccc(C(=O)N3CCOCC3)cc2)cc1 | 1 | -22 | -12 | 7 | 1 | 17
O=C(NCc1cccc(Cl)c1)C1Cc2c(-c3ccccc3Oc3ccccc3)ccnc2O1 (stereo not given) | · | 29 | 26 | · | · | ·
O=C(C[C@H]1C(=O)N(C2CCCCC2)C[C@@H]1c1ccccc1)Nc1ccc(Br)cc1 | 4 | 2 | 14 | · | · | ·
CN1C2C=CC(=O)C1C1C(=O)N(c3ccccc3)C(=O)C12 (stereo not given) | · | 24 | 27 | · | · | ·
CCOc1cccc(/C=N/NC(=O)c2ccc3c(c2)OCCO3)c1O | 7 | -26 | -21 | 15 | -3 | 23
COc1ccc(C2CCc3cc(OC)c(OC)cc3C2NC=O)cc1OC (stereo not given) | 2 | -6 | -12 | · | · | ·
CC(C)COC(=O)N(C)C[C@@H]1OCc2cnnn2CCCC(=O)N([C@H](C)CO)C[C@H]1C | -4 | -4 | -5 | · | · | ·
CC(C)(C)c1cc(C(=O)NNC(=O)Nc2cccc(Cl)c2)n(Cc2ccccc2)n1 | 53* | 26 | 23 | · | 2 | ·
CCCOc1ccc(F)cc1-c1cc(C(=O)NCc2cc(C(F)(F)F)cc(C(F)(F)F)c2)[nH]n1 | · | 23 | 53* | · | · | ·
O=C(NN=C1CCCC1)c1n[nH]c2c1CCC2 | -1 | -13 | -5 | -9 | 0 | -8
CCC(=O)N1CCC1(C)C(=O)Nc1cnc2ccccc2c1 (stereo not given) | · | -29 | -9 | · | · | ·
CN(C(=O)COC(=O)C12CC3CC(CC(Cl)(C3)C1)C2)c1ccccc1 | -2 | 8 | 13 | · | · | ·

Screening results: PubChem, several laboratories
